# Measured values: PubChem BioAssay AID1946 (Johns Hopkins Ion Channel Center, 2009)
# Screen size: about 2,400 compounds; about 180 (7.5%) were called active. The sample holds actives, similar compounds and a random draw of the others, so the mix is not that of the screen.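 Rule for the calls: active = readout below zero, meaning a drop past 3 SD under the dofetilide-free negative control mean; inactive = the rest.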
# Molecular target: Potassium voltage-gated channel subfamily KQT member 2 (Rattus norvegicus) (UniProt O88943)
# Assay: KCNQ2 blockade in CHO cells – cell-based, FluxOR thallium flux, counter-screen for hERG block protector project, confirmation (AID 1946)
# Conditions: FluxOR thallium flux fluorescence, at 10 µM, hits give low values, zero marks the 3-SD hit cutoff
# Chain of Potassium voltage-gated channel subfamily KQT member 2 (Rattus norvegicus) (O88943 whole entry, looked up): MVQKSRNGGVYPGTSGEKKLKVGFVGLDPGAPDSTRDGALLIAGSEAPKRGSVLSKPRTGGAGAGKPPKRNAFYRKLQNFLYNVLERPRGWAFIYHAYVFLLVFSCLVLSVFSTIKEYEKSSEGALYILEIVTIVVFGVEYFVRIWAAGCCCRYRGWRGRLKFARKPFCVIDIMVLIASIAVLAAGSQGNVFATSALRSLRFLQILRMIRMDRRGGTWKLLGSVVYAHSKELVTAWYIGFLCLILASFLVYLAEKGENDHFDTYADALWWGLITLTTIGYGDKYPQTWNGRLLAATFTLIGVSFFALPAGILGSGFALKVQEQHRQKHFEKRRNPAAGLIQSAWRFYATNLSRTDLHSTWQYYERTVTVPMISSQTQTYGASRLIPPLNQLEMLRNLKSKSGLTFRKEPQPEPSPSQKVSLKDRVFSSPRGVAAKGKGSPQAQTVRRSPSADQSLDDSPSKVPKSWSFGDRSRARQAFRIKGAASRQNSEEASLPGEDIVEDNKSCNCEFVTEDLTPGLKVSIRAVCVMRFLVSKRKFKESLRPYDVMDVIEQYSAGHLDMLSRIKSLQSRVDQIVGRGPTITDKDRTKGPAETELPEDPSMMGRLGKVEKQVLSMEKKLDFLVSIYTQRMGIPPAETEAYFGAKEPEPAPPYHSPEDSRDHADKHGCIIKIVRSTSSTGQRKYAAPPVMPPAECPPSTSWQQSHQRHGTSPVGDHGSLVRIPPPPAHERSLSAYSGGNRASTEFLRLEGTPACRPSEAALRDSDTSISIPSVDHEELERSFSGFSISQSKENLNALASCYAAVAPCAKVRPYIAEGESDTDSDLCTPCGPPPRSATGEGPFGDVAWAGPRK
row,Structure (SMILES),activity change vs negative control
1,S=c1[nH]cc(Cc2ccccc2)s1,25.1% (inactive)
2,CC(NC(=O)NC1CCCCC1)c1ccccc1 (configuration not stated),57.6% (inactive)
3,CN(Cc1ccccc1)C(=S)NC(=O)c1cccs1,31.2% (inactive)
4,O=C(NC(=S)N(CC1CCC1)CC1CCCO1)c1cccc([N+](=O)[O-])c1 (configuration not stated),63.2% (inactive)
5,CCc1ccc(S(=O)(=O)NC(=S)NC2CCCCC2)cc1,83.7% (inactive)
6,O=C(/C=C/Nc1ccc(F)c(F)c1)c1cccs1,-2.9% (active)
7,CCOC(=O)C1=NN(C(=O)c2cccc(Br)c2)C(O)(C(C)(C)C)C1 (configuration not stated),111% (inactive)
8,CCc1nnc(NC(=O)COc2ccc([N+](=O)[O-])cc2)s1,15.3% (inactive)
9,S=c1[nH]c(-c2ccccc2)cs1,85.5% (inactive)
10,Cc1[nH]c(-c2ccccn2)nc(=S)c1Cl,107% (inactive)
11,Cc1cc(SCC(=O)c2cccc([N+](=O)[O-])c2)nc(=O)[nH]1,7.5% (inactive)
12,CCOC(=O)c1ccc(NC(=O)Cn2nnc(-c3ccccc3)n2)cc1,-3.4% (active)
13,COc1ccc(COC(=O)C2CCN(S(=O)(=O)c3cccs3)CC2)cc1,9.3% (inactive)
14,CCC(c1nnc(SCC(=O)NCCc2ccc(Cl)cc2Cl)o1)N(C)C (configuration not stated),-0.1% (active)
15,CN(CC(=O)Nc1nc2ccccc2s1)S(=O)(=O)c1ccc(Cl)cc1,-3.4% (active)
16,S=C(N/N=C/c1ccccc1Cl)Nc1cccc(Cl)c1Cl,30.4% (inactive)
17,O=C(NC(=S)Nc1ccccc1N1CCCC1)c1ccccc1Br,-8.3% (active)
18,Cc1cccc(C(=O)NC(=S)N(C)C2CCCCC2)c1,46.3% (inactive)
19,CN(C)CCCN=C(NO)c1ccc(Cl)cc1Cl,6.6% (inactive)
20,Cc1cccc(C(=O)NNC(=S)NC(=O)c2ccccc2)c1,26.9% (inactive)
21,Cc1ccc(C(=O)NNC(=S)NC(=O)c2ccc(Cl)cc2)cc1,0.8% (inactive)
22,S=c1nc(C2CCCCC2)[nH]c2ccccc12,25.5% (inactive)

row,Structure (SMILES),activity change vs negative control
1,C=CCn1c(O)c(N=NC(=S)Nc2ccc(OC)c(Cl)c2)c2ccccc21,18.3% (inactive)
2,O=C(NC(=S)N1CCc2ccccc21)c1ccccc1Cl,93% (inactive)
3,CCOC(=O)Cn1cc(C=O)c2ccccc21,8.6% (inactive)
4,COc1ccc(-c2csc(NC(=S)NC(=O)c3ccco3)n2)cc1,21.1% (inactive)
5,Cc1ccc(S(=O)(=O)N2CCOCC2)cc1NC(=O)CSc1nc2ccccc2c(=O)n1Cc1ccccc1,13.7% (inactive)
6,CCOc1ccc(N(CC)C(=O)COc2cc(=O)n(C)c3ccccc23)cc1,-3.3% (active)
7,COc1ccc(S(=O)(=O)Nc2cccc(-n3cnnn3)c2)cc1,11.8% (inactive)
8,Cc1ccc(/C=C(\NC(=O)c2ccccc2)C(=O)N2CCCCC2)cc1,-1.3% (active)
9,CC(C)OC(=O)c1c(NS(=O)(=O)c2ccccc2)sc2c1CCCC2,31% (inactive)
10,CCOc1ccc(/C=C2\CCc3ccccc3C2=O)cc1,10.2% (inactive)
11,O=C(NC(=S)Nc1cc(C(F)(F)F)ccc1Cl)c1ccccc1,8.2% (inactive)
12,Cc1ccc(C(C)NC(=O)c2ccc3c(c2)OCO3)cc1C (configuration not stated),58.4% (inactive)
13,COc1cc(OC)cc(C(=O)OCC(=O)N(C)c2ccccc2)c1,-0.3% (active)
14,COc1ccccc1C(=O)Nc1ccc(C(=O)N2CCCC2)cc1,14.7% (inactive)
15,S=c1[nH]c(-c2ccc(Cl)cc2)cs1,140% (inactive)
16,CCN(CC)c1ccc(NC(=S)NC(=O)c2cccs2)cc1,18.4% (inactive)
17,CCCN(C(=O)c1ccco1)c1nnc(-c2ccncc2)s1,7.1% (inactive)
18,CCOC(=O)Cc1nc2ccccc2o1,11.7% (inactive)
19,CNC(=O)CSc1nnc(-c2ccco2)n1-c1ccccc1,7% (inactive)
20,O=C(NC(=S)N1CCc2ccccc21)c1ccccc1Br,126% (inactive)
21,CC1CC(C)CN(CCCNC(=O)Cc2c(C(=O)O)[nH]c3ccccc23)C1 (configuration not stated),-0.3% (active)
22,CCOc1ccc(C(=O)N(CN2CCCC2=O)c2ccc(C)cc2)cc1,44.8% (inactive)

row,Structure (SMILES),activity change vs negative control
1,O=C(COc1ccc2c3c(c(=O)oc2c1)CCC3)N[C@@H](Cc1ccccc1)C(=O)O,31.1% (inactive)
2,O=C(NC(=S)N1CCN(Cc2ccc3c(c2)OCO3)CC1)c1cccc(Br)c1,61% (inactive)
3,C=CCn1c(SCC(=O)NCC2CCCO2)nnc1-c1ccccc1 (configuration not stated),8.9% (inactive)
4,COc1ccc(NC(=O)C(=O)NNC(=O)COc2ccc(Cl)cc2)c(OC)c1,38.6% (inactive)
5,COc1ccc(C(=O)NNC(=O)CSc2nnc(COc3ccccc3)n2C)cc1,6% (inactive)
6,COC(=O)c1ccc(NC(=O)COC(=O)C2CC(=O)N(Cc3ccccc3)C2)cc1 (configuration not stated),-5.2% (active)
7,CC(OC(=O)c1cc2c(s1)CCCCC2)C(=O)NC(N)=O (configuration not stated),-1.8% (active)
8,Cc1cc(OCc2ccc(C(=O)Nc3ccc(C(=O)O)cc3)o2)ccc1Cl,5.6% (inactive)
9,CC1CN(C(=S)NC(=O)c2ccc(Cl)cc2)CC(C)O1 (configuration not stated),28.2% (inactive)
10,COC(=O)c1c(NC(=S)Nc2ccc(F)cc2[N+](=O)[O-])sc2c1CCCCC2,25.2% (inactive)
11,O=c1ccn(Cc2ccc(F)cc2)c2ccnc(C(F)(F)F)c12,-1.9% (active)
12,O=S(=O)(c1ccc(F)cc1)N1CCN(c2ccc(F)cc2)CC1,0.8% (inactive)
13,CC(C)NC(=O)Nc1n[nH]c(Nc2ccc(Cl)cc2)n1,34.6% (inactive)
14,COc1ccc(S(=O)(=O)Nc2cccnc2)cc1,-2.7% (active)
15,CCOC(=O)Cc1csc(NC(=S)NC(=O)c2ccccc2C)n1,26.3% (inactive)
16,C=CCn1c(SCc2ccc(C(=O)O)cc2)nc2sc(C)c(C)c2c1=O,68% (inactive)
17,COc1cc(OC)cc(C(=O)NNC(=O)C(=O)Nc2cc(OC)c(Cl)cc2OC)c1,71% (inactive)
18,CN(Cc1ccsc1)C(=O)CCc1nnc(Cc2c[nH]c3ccccc23)o1,10.6% (inactive)
19,CS(=O)(=O)N1CCC(C(=O)Nc2c(F)cccc2F)CC1,16.7% (inactive)
20,COc1cc(/C=C2/SC(=S)N(CC(=O)O)C2=O)ccc1OCC(=O)Nc1ccc(C)c(C)c1,-3.8% (active)
21,O=c1cc(-c2ccccc2)cc(-c2ccccc2)n1O,72.2% (inactive)
22,O=C(c1ccc(Cl)c(S(=O)(=O)N2CCCC2)c1)N1CCN(c2ccccc2F)CC1,14.8% (inactive)

row,Structure (SMILES),activity change vs negative control
1,CSc1ccccc1-n1nnnc1SCC(=O)Nc1cc(C)ccc1C,2.3% (inactive)
2,O=C(COC(=O)C1CCC(=O)N1)Nc1cc(Cl)ccc1Cl (configuration not stated),4.6% (inactive)
3,Cc1ccc(C(=O)CC(=O)c2cccc(F)c2)c(O)c1,7.2% (inactive)
4,Cc1ccc2oc3c(c(=O)c2c1)C(c1cccs1)N(CCCN(C)C)C3=O (configuration not stated),21.6% (inactive)
5,C=CCSC1=C(C#N)C(c2ccccc2)CC(=O)N1 (configuration not stated),-8.8% (active)
6,Cc1ccc(Cc2c[nH]c(=S)s2)cc1,76.4% (inactive)
7,COc1cccc(/C=N/Nc2nc3ccccc3[nH]2)c1O,24.7% (inactive)
8,O=c1c(-c2cccc3ccccc23)[n+]([O-])c2ccccc2n1O,27.4% (inactive)
9,O=C(NC(=S)NCCc1ccc(Cl)cc1)c1ccco1,23.7% (inactive)
10,N#Cc1ccc(-c2ccc(OCC(=O)Nc3cccnc3)cc2)cc1,13.9% (inactive)
11,CC(C)OC(=O)c1c(NC(=O)c2ccco2)sc2c1CCCCC2,3.9% (inactive)
12,Cc1nnc(SCC(=O)Nc2nccs2)n1N,10.1% (inactive)
13,O=C(NC(=S)N1CCCCCC1)c1ccc(Cl)cc1Cl,30.8% (inactive)
14,S=c1nc[nH]c2c1sc1nc(N3CCOCC3)c3c(c12)CCCC3,74.9% (inactive)
15,COc1ccc(NC(=O)CC23CC4CC(CC(C4)C2)C3)cn1,73.9% (inactive)
16,Cc1ccc(OCc2ccoc2C(=O)O)cc1C,45.7% (inactive)
17,CC(NC(=O)c1ccncc1)C(C)(C)C (configuration not stated),32.4% (inactive)
18,OC(CCN1CCOCC1)c1ccccc1 (configuration not stated),-2.1% (active)
19,Cc1c(/C=C2\SC(=O)N(CC(=O)Nc3ccc4c(c3)OCO4)C2=O)c2ccccc2n1C,8% (inactive)
20,COc1cccc2sc(Nc3nc(-c4ccccn4)cs3)nc12,34.8% (inactive)
21,CN(C)c1ccc(NC(=O)CCCc2ccccc2)cc1,29.6% (inactive)
22,O=C(C1CC1)N1N=C(c2ccccc2)CC1(O)C(F)(F)C(F)(F)F (configuration not stated),7.3% (inactive)

row,Structure (SMILES),activity change vs negative control
1,C=CCNC(=S)Nc1nc2c(cc1C(=O)OCC)CCCC2,15.6% (inactive)
2,CCOC(=O)C(=CNc1ccc(OC)cc1[N+](=O)[O-])C(=O)OCC,13.9% (inactive)
3,COc1cccc(C2C3=C(N=c4s/c(=C\c5ccc(OCC(=O)O)cc5)c(=O)n42)c2ccccc2CC3)c1 (configuration not stated),-16.7% (active)
4,Cc1ccc(-c2c(=O)n(O)c3ccccc3[n+]2[O-])cc1,88.6% (inactive)
5,COc1cc(/C=C2/C(=O)NN(c3ccc(Cl)c(Cl)c3)C2=O)cc([N+](=O)[O-])c1O,10.8% (inactive)
6,CC(C)CNC(=S)NC(=O)c1ccc(Cl)cc1,10.6% (inactive)
7,O=c1[nH]c2ccccc2nc1C(F)(F)C(F)F,15.2% (inactive)
8,Cc1ccc(C(=O)Nc2sc3c(c2C(=O)O)CCCCC3)o1,-2.5% (active)
9,CCOc1ccc(S(=O)(=O)N2CCN(Cc3ccc4c(c3)OCO4)CC2)cc1C,-5.7% (active)
10,CC(=O)CSc1ncnc2sc3c(c12)CCC(C)C3 (configuration not stated),111% (inactive)
11,CCOc1cccc(C(=O)Nc2ccc3[nH]ncc3c2)c1,15.6% (inactive)
12,Cc1ccc(C(=O)O)cc1-c1ccc(/C=C2\SC(=O)N(CC(=O)Nc3ccccc3)C2=O)o1,1.7% (inactive)
13,Cc1cc(C(=O)NP(=O)(N2CCOCC2)N2CCOCC2)c(C)n1-c1ccc(Br)cc1,-0.1% (active)
14,Cc1ccc2nsnc2c1S(=O)(=O)Nc1cccc2nsnc12,27.1% (inactive)
15,CCOC(=O)C1=NN(C(=O)c2ccc(C)cc2)C(O)(c2ccc(Cl)cc2)C1 (configuration not stated),110% (inactive)
16,O=C(NC(=S)Nc1ncc(Br)cc1Br)c1ccccc1,28.8% (inactive)
17,COc1cccc(C(=O)Nc2cccc(-c3ccc(N4CCOCC4)nn3)c2)c1,5.2% (inactive)
18,Cc1ccc(C(C)NC(=O)C2CCCC2)cc1C (configuration not stated),66.7% (inactive)
19,Fc1cccc2sc(Nc3nc4c(F)cccc4s3)nc12,30.2% (inactive)
